For 60 molecules, inhibition results are on record in PubChem BioAssay AID1021 (Emory University Molecular Libraries Screening Center, 2008).

Several values for one entry are separate records, joined by “and”; a condition that tells them apart may be missing. Identical values can stand only once. Among all 220,000 compounds or so, about 2,100 (0.95%) were called active.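 How the source made its calls: active means compounds that cut the binding signal by more than half at the single screening dose; inactive means the rest.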 For the sample, actives were picked, then their nearest neighbours and some compounds at random. A structure can be active in one record and inactive in another.

Induced myeloid leukemia cell differentiation protein Mcl-1 (Homo sapiens), sequence (Q07820 whole entry, looked up): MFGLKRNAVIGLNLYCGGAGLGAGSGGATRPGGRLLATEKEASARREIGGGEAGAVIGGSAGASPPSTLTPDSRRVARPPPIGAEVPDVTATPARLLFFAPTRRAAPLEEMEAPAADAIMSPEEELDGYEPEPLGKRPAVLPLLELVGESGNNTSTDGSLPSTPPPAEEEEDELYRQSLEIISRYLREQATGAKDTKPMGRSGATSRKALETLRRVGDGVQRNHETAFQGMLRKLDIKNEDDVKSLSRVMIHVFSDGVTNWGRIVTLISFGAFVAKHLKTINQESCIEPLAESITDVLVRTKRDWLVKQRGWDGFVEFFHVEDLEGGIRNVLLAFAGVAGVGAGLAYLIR

This assay addresses Induced myeloid leukemia cell differentiation protein Mcl-1 (Homo sapiens) (UniProt Q07820). Put plainly: disruptors of Mcl-1 and Bid BH3 peptide – biochemical, TR-FRET, 1536-well, primary screen (AID 1021).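 Further: His-tagged Mcl-1 with europium anti-His antibody binding Bid BH3 peptide; 0% = Mcl-1 plus peptide wells and 100% = peptide-only wells.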 As to conditions: TR-FRET Mcl-1/Bid-Dy647 peptide binding, at 21.7 µM, stronger effect = higher value. On the technique in general: TR-FRET usually uses a lanthanide donor and a delayed reading to cut background.
As for `CCc1cc2c(SCC(=O)Nc3ncc(Cl)c(C)c3Cl)ncnc2s1`, the inhibition is -33.7% (inactive).
Turning to `Nc1c(Cl)cc(S(N)(=O)=O)cc1S(N)(=O)=O`, the inhibition is -8.81% (inactive).
The same measure for `O=C(Nc1cccnc1)c1cc2cc(Br)ccc2oc1=O`: 59.5% (active); for `O=S(=O)(Nc1n[nH]c(C(F)(F)F)n1)c1ccccc1`: -11.3% (inactive); for `CCS(=O)(=O)c1ccc2c(c1)N(S(=O)(=O)c1ccccc1)CC(C(=O)O)O2` (stereo not given): 52.3% (active).
With `CCN(CC)c1ccc(NC(=O)C2CCC(CNc3c(N4CCCC4)c(=O)c3=O)CC2)c(C)c1` (stereo not given), the inhibition was -70.9% (inactive).
The result for `C#CCOCCOCCOCCNc1nc(N2CCN(C(=O)[C@H](Cc3ccc(O)cc3)n3cc(C(N)CC(C)C)nn3)CC2)nc(N2CCN(C(=O)[C@H](CCC(=O)O)n3cc(C(N)[C@H](C)CC)nn3)CC2)n1` (stereo not given in full) reads 2.45% (inactive).
The same measure for `O=C(Cn1c[n+](CC(=O)c2ccc([N+](=O)[O-])cc2)cn1)c1ccc([N+](=O)[O-])cc1`: -21.7% (inactive) and -16.6% (inactive); for `O=c1[nH]nc(SCCS(=O)(=O)c2ccc(F)cc2)n1-c1ccccc1C(F)(F)F`: -37.5% (inactive).
The result for `CN(C)c1ccc(/C=C/C(=O)c2ccc(O)cc2)cc1[N+](=O)[O-]` reads -2.27% (inactive); that for `O=[N+]([O-])c1cccc(-c2nnc3c4ccccc4c4ccccc4n23)c1`, 52.9% (active); that for `CN(C)/C=C(/C(=O)c1ccccc1Cl)S(C)(=O)=O`, -0.7% (inactive).
As for `Cc1cccc(NC(=O)c2cc(N3C(=O)CCC3=O)ccc2Cl)n1`, the inhibition was 69.1% (active).
Regarding `O=C(Nc1ccc(Cl)cc1)N1CCc2[nH]c3ccccc3c2C1`, the inhibition is 83.8% (active).
The result for `c1ccc2sc(NN=C3CCCC3)nc2c1` reads -7.33% (inactive); that for `CN(C)/C(CN1CCCCC1)=C1\N=C(c2ccccc2)OC1=O`, 65.5% (active); that for `Cc1ccsc1/C=C1\SC(N2CCOCC2)=NC1=O`, -15.9% (inactive).
The same measure for `Cn1c(SCc2nc3ccccc3s2)nnc1-c1ccc2c(c1)OCO2`: 85.9% (active); for `CCNC(=S)N1CCN(c2ncccn2)CC1`: -29.3% (inactive).
The result for `COc1ccccc1Cn1c(CO)nc2ccccc21` reads -24.8% (inactive).
As to `COc1ccc(N2C(=O)C3CCCN3C2c2cc(OC)c(OC)cc2OC)cc1` (stereo not given), the inhibition was -12.4% (inactive).
On to `COc1ccccc1C(=O)NNC(=O)c1ccc(NC(=O)c2ccccc2)cc1`, for which the inhibition is -23.3% (inactive).
For `CC1(C)CC(=O)C(C=NCCN2CCN(C(=S)Nc3cccc(Cl)c3)CC2)=C(O)C1`, the inhibition was -49.6% (inactive).
Consider `CCCC/S(C)=N/S(=O)(=O)c1ccc(C)cc1` (stereo not given), for which the inhibition is 4.25% (inactive).
The same measure for `Cc1cccn2c(CN(C)C3CCCc4ccccc43)c(C(=O)N3CCOCC3)nc12` (stereo not given): 54.6% (active).
Take `O=C(NCCCn1ccnc1)C(=O)NCC1OCCN1S(=O)(=O)c1cc(F)ccc1F` (stereo not given): the inhibition was -20.9% (inactive).
As for `COC(=O)c1cc(=O)n(-c2c(Cl)cc(C(F)(F)F)cc2Cl)[nH]1`, the inhibition is -6.09% (inactive).
The result for `O=C(C[n+]1ccc2c(c1)nnn2-c1ccccc1)c1ccc(Cl)cc1` reads -1.27% (inactive).
The result for `Cc1cc(NS(=O)(=O)c2ccc(NC(=O)c3cccc(OC(F)F)c3)cc2)nc(C)n1` reads -2.38% (inactive); that for `Cc1ccc(-c2cc(C(=O)NN)n[nH]2)o1`, -33.4% (inactive).
The same measure for `Fc1ccc(NC(=S)N2CCc3[nH]c4ccccc4c3C2)cc1`: -6.12% (inactive); for `Cc1cccc(N2Cc3ccccc3C2=NC(=O)c2ccc(Cl)nc2)c1`: -35.5% (inactive).
Take `COc1cccc(NC(=O)CN(C)C(C)C(=O)Nc2ccc(C#N)cc2)c1` (stereo not given): the inhibition was -15.1% (inactive).
For `COc1ccc(Cl)cc1C(=O)NCc1cn(C)nc1C`, the inhibition was -17.2% (inactive).
The same measure for `CCCCCC(=O)Nc1ccc(-c2cn3cccnc3n2)cc1`: -4.56% (inactive).
As for `CC(C)n1c(=O)[nH]c2cc(C(=O)Nc3ccccc3)ccc21`, the inhibition is -10.9% (inactive).
The result for `COc1ccc(CCN(C)C(=O)C2CCCN(Cc3ccc(OC)c(OC)c3)C2)cc1OC` (stereo not given) reads -22.7% (inactive) and 54.1% (active).
Regarding `CC(C)c1ccc2c(c1)c(SC(C)(C)C)c(CC(C)(C)C(=O)O)n2Cc1ccc(Cl)cc1`, the inhibition is 83.2% (active).
The same measure for `O=C(CN1CCN(c2ccc(O)cc2)CC1)Nc1cc(S(=O)(=O)N2CCOCC2)ccc1Cl`: -49.6% (inactive); for `O=C(Cn1nnc(-c2ccccc2)n1)NCc1ccccc1`: -1.82% (inactive); for `CC(OC(=O)c1ccc(NS(=O)(=O)c2ccc3[nH]c(=O)[nH]c3c2)cc1)C(=O)Nc1cccc(Cl)c1Cl` (stereo not given): -92.2% (inactive).
As for `Cc1ccc(C)c(SCc2nc3sc(C(=O)O)c(C)c3c(=O)[nH]2)c1`, the inhibition was -24.1% (inactive).
Regarding `Oc1ccccc1N1CCN(c2ncnc3sc(-c4ccccc4)cc23)CC1`, the inhibition was -18.1% (inactive).
Regarding `C=CCSC(CC)(CC)C(N)=O`, the inhibition is -11% (inactive).
The result for `Cc1ccc(NC(=O)c2nc[nH]c2C(=O)N[C@@H](CCCCNC(=O)OC(C)(C)C)C(=O)OC(C)(C)C)cc1` reads -46.2% (inactive).
The result for `CCCCCCCCCCCCC(NC(C)=O)(C(=O)OCC)C(=O)OCC` reads 1.76% (inactive); that for `C=CCOc1ccc(/C=N/NC(=O)C(C)Sc2ccccn2)cc1OCC` (stereo not given), -8.6% (inactive); that for `CC(=O)c1nnn(-c2ccc(Cl)cc2C#N)c1C`, 1.84% (inactive).
For the molecule `CCOC(=O)c1c(NC(=S)Nc2ccccc2C)sc2c1CCC2`, the inhibition is -25.3% (inactive).
Take `O=C(O)c1ccc(/C=N/Nc2nc(N3CCCCC3)nc(N3CCCCC3)n2)cc1`: the inhibition was 5.5% (inactive).
The same measure for `CCOC(=O)c1c(NC(=S)NC(=O)c2ccco2)sc2c1CCCC2`: 61.4% (active); for `CCN(CC)CCCN=C(N)N`: -18.1% (inactive); for `CC1=CC2=NC(=O)CC(C)(C(=O)N(CC(=O)NC(C)(C)C)Cc3ccccc3)N2C=C1` (stereo not given): -15.8% (inactive).
The result for `O=c1[nH]c2ccccc2n2c(-c3ccccc3)nnc12` reads 64.9% (active); that for `Cc1nn(-c2ccccc2)c2c1C(c1ccc(F)cc1)C(C#N)=C(N)O2` (stereo not given), -9.94% (inactive).
The same measure for `CCOC(=O)N1CCN(C(=O)c2ccc(S(=O)(=O)c3ccc(C)cc3)c(NC(C)=O)c2)CC1`: -11.4% (inactive); for `O=C(OCc1nc2ccccc2[nH]1)C1CCCCC1`: -17.4% (inactive).
Consider `O=C(O)CC12CC3CC(C1)CC(n1ncc(NCc4ccc(F)cc4)c(Cl)c1=O)(C3)C2`, for which the inhibition was -0.52% (inactive).
The same measure for `N#Cc1cccc(NC(=O)COC(=O)c2ccccc2C(=O)c2ccc(Cl)c([N+](=O)[O-])c2)c1`: -7.05% (inactive); for `COC(=O)C1=C(N)Oc2cc(C)[nH]c(=O)c2C1c1ccc(Cl)cc1` (stereo not given): -43.4% (inactive).

As a reminder, the inhibition is the relative decrease from the control value, in per cent.
